The results in this text go back to the antibiotic and cytotoxicity screens of Wong et al. (2023).

Out of some 39,000 compounds screened, about 1,500 (3.8%) were called active. The full list was thinned out, with actives kept by preference.

This test concerns HSkMC (human skeletal muscle cells). The experiment in a line: cytotoxicity call (relative viability < 0.9). The note with it: 10 µM.
For the compound `C[C@H](CO)N1C[C@H](C)[C@H](CN(C)Cc2ccc(Oc3ccccc3)cc2)Oc2ccc(NC(=O)NC3CCCCC3)cc2C1=O`, the cytotoxicity call was “inactive”.
Consider `C[C@@H]1CCCCO[C@H](CN(C)C(=O)Nc2ccc3c(c2)OCO3)[C@H](C)CN([C@@H](C)CO)C(=O)c2cc(NC(=O)Nc3ccc(F)cc3)ccc2O1`, for which the cytotoxicity call was “inactive”.
Turning to `C[C@@H]1CN([C@@H](C)CO)C(=O)c2cccc(NC(=O)Nc3ccccc3)c2O[C@@H]1CN(C)Cc1ccc(Cl)c(Cl)c1`, the cytotoxicity call was “inactive”.
For `C=CCNC(=O)[C@@H]1[C@H]2C(=O)O[C@H](c3ccccc3)[C@H](c3ccccc3)N2[C@H](c2ccc(OCCO)cc2)[C@@]12C(=O)N(C(=O)OCCOC)c1ccc(C#Cc3ccc(OC)cc3)cc12`, the cytotoxicity call was “inactive”.
The entry for `Cc1noc(C)c1NC(=O)N(C)C[C@@H]1Oc2ccc(NS(=O)(=O)c3c(C)noc3C)cc2CC(=O)N([C@H](C)CO)C[C@H]1C` is “inactive”; for `C[C@H]1CN([C@@H](C)CO)C(=O)c2ccccc2-c2ccccc2CO[C@H]1CN(C)Cc1ccccc1C(F)(F)F` it is “inactive”.
Turning to `COC(=O)c1c2oc(c1C(=O)OC)C(=O)N(C)Cc1cn(nn1)C[C@H](Cc1ccccc1)NC(=O)N[C@H](CO)CC2`, the cytotoxicity call was “inactive”.
In the case of `C[C@H]1CCCCO[C@H](CN(C)Cc2ccc(Cl)c(Cl)c2)[C@@H](C)CN([C@@H](C)CO)C(=O)c2cc(NC(=O)Nc3ccc4c(c3)OCO4)ccc2O1`, the cytotoxicity call was “inactive”.
`COc1ccc2c3c(n(c2c1)C)[C@@H](CO)N(C[C@]13CCN(CC1)C(=O)c1ccccc1F)C(=O)Nc1ccc(cc1)F`: the cytotoxicity call is “inactive”.
Then `C[C@H](CO)N1C[C@H](C)[C@@H](CN(C)Cc2ccc(-c3ccccc3)cc2)Oc2ccc(NC(=O)Nc3ccc(F)cc3)cc2C1=O`, with “inactive”; and `C[C@H](CO)N1C[C@H](C)[C@H](CN(C)Cc2ccc(Oc3ccccc3)cc2)Oc2ccc(NC(=O)Nc3ccc(C(F)(F)F)cc3)cc2C1=O`, with “active”; and `COc1ccc(COC[C@@]23Oc4ccccc4[C@@H](NC(=S)N2C)[C@@H]3CO[Si](C)(C)C(C)(C)C)cc1`, with “inactive”.
Consider `C[C@@H]1CN([C@H](C)CO)C(=O)c2cccc(NS(=O)(=O)c3cn(C)cn3)c2O[C@H]1CN(C)C(=O)Nc1ccc2c(c1)OCO2`, for which the cytotoxicity call was “inactive”.
Then `CC(C)(C)[S@](=O)N1Cc2cc(C(=O)NCC(F)(F)F)nc(-c3cccc(-c4cccc(F)c4)c3)c2[C@@H]1CCO`, with “inactive”; and `C[C@@H]1CN([C@H](C)CO)C(=O)c2cc(NC(=O)NC3CCCCC3)ccc2O[C@@H](C)CCCCO[C@H]1CN(C)Cc1ccc(C(F)(F)F)cc1`, with “inactive”.
Take `O=C(C[C@@H]1C=C[C@H](NC(=O)c2ccc3c(c2)OCO3)[C@H](CO)O1)NCc1ccc(Oc2ccccc2)cc1`: the cytotoxicity call was “inactive”.
Consider `C[C@H](CO)N1C[C@H](C)[C@H](CN(C)Cc2ccc(Cl)c(Cl)c2)Oc2ccc(NC(=O)Cc3cn(C)c4ccccc34)cc2CC1=O`, for which the cytotoxicity call was “inactive”.
Regarding `COc1ccccc1C#Cc1ccc2c(c1)O[C@H](CN(C)Cc1cncnc1)[C@H](C)CN([C@H](C)CO)S2(=O)=O`, the cytotoxicity call was “inactive”.
Turning to `C=c1ccc(C)cc1=C1NN=C(NC(=O)c2ccc(S(=O)(=O)N(CCOC)CCOC)cc2)O1`, the cytotoxicity call is “active”.
As for `O=C(Nc1ccc(-c2nc3ccc(NC(=O)c4ccccc4[N+](=O)[O-])cc3[nH]2)cc1)c1ccccc1[N+](=O)[O-]`, the cytotoxicity call is “inactive”.
Regarding `COCCOC(=O)N1C(=O)[C@@]2(c3cc(C#CCC(C(=O)OC)C(=O)OC)ccc31)[C@H](C(=O)N1CCc3cc(OC)c(OC)cc3C1)[C@H]1C(=O)O[C@H](c3ccccc3)[C@H](c3ccccc3)N1[C@@H]2c1ccccc1OCCO`, the cytotoxicity call is “inactive”.
The entry for `C[C@@H]1CN([C@H](C)CO)C(=O)Cc2cc(NC(=O)Cc3cn(C)c4ccccc34)ccc2O[C@@H]1CN(C)Cc1ccc(-c2ccccc2)cc1` is “inactive”.
The entry for `COc1ccc(S(=O)(=O)N(C)C[C@H]2Oc3ccc(N(C)C)cc3C(=O)N([C@@H](C)CO)C[C@@H]2C)cc1` is “inactive”; for `O=C(NCc1nc2ccccc2[nH]1)C1=C[C@@H](c2ccc(Br)cc2)C[C@@H](OCc2ccc(CO)cc2)O1` it is “inactive”.
Consider `C[C@H](CO)N1C[C@H](C)[C@@H](CN(C)Cc2ccc(C(=O)O)cc2)OCCCC[C@H](C)Oc2ccc(NC(=O)CCC(F)(F)F)cc2C1=O`, for which the cytotoxicity call is “inactive”.
The entry for `C[C@H]1CCCCO[C@@H](CN(C)Cc2ccc(C(F)(F)F)cc2)[C@@H](C)CN([C@@H](C)CO)C(=O)c2cc(NC(=O)Nc3ccc(C(F)(F)F)cc3)ccc2O1` is “active”; for `Cc1cc(C(=O)c2cc3cc(Cl)ccc3o2)ccc1Cl` it is “inactive”.
Consider `O=C(NO)c1cn(CC(=O)N2CCC3(CC2)C(=O)NCN3c2ccccc2)nn1`, for which the cytotoxicity call was “inactive”.
The entry for `C[C@H]1CN([C@@H](C)CO)C(=O)c2cccc(NC(=O)NC3CCCCC3)c2O[C@@H]1CN(C)Cc1ccc(-c2ccccc2)cc1` is “inactive”; for `Nc1ncn(C2OC(CO)C(O)C2O)c(=O)n1` (stereo unspecified) it is “inactive”; for `C[C@@H]1CN([C@H](C)CO)C(=O)c2cc(NC(=O)Nc3ccc(F)cc3)ccc2O[C@@H]1CN(C)Cc1ccc(C(=O)Nc2ccccc2N)cc1` it is “inactive”.
As to `C[C@H]1CCCCO[C@@H](CN(C)Cc2ccccc2)[C@@H](C)CN([C@@H](C)CO)C(=O)c2cc(NC(=O)c3ccncc3)ccc2O1`, the cytotoxicity call is “inactive”.
Turning to `C[C@@H]1CN([C@@H](C)CO)C(=O)c2cc(NS(=O)(=O)c3ccc(Cl)cc3)ccc2O[C@H]1CN(C)Cc1ccc(-c2ccccc2)cc1`, the cytotoxicity call is “active”.
Consider `C[C@@H]1CCCCO[C@@H](CN(C)CC2CCCCC2)[C@H](C)CN([C@H](C)CO)C(=O)c2cc(NC(=O)CCC(F)(F)F)ccc2O1`, for which the cytotoxicity call was “inactive”.
In the case of `C[C@@H]1CN([C@H](C)CO)C(=O)c2cccc(NC(=O)Nc3cccc4ccccc34)c2O[C@H]1CN(C)C(=O)Nc1ccccc1`, the cytotoxicity call is “inactive”.
Then `C[C@@H]1CN([C@H](C)CO)C(=O)Cc2cc(NC(=O)Nc3ccc(C(F)(F)F)cc3)ccc2O[C@H]1CN(C)Cc1ccncc1`, with “inactive”; and `COc1ccc(S(=O)(=O)Nc2ccc3c(c2)CC(=O)N([C@H](C)CO)C[C@H](C)[C@@H](CN(C)Cc2ccc(Cl)c(Cl)c2)O3)cc1`, with “inactive”.
In the case of `COc1ccc(S(=O)(=O)Nc2ccc3c(c2)C(=O)N([C@@H](C)CO)C[C@H](C)[C@H](CN(C)C(=O)Nc2cccc4ccccc24)OCCCC[C@H](C)O3)cc1`, the cytotoxicity call was “inactive”.
As for `CO[C@H]1CN(C)C(=O)c2cc(NC(=O)c3ccc(F)cc3)ccc2OC[C@@H](C)N(C(=O)CN(C)C)C[C@@H]1C`, the cytotoxicity call is “inactive”.
As to `Cc1ccc(S(=O)(=O)Nc2ccc3c(c2)C(=O)N([C@H](C)CO)C[C@@H](C)[C@@H](CN(C)Cc2ccc(Oc4ccccc4)cc2)O3)cc1`, the cytotoxicity call is “active”.
Take `OCc1ccc2c(c1)OCCO2`: the cytotoxicity call was “inactive”.
